The record followed here is PubChem BioAssay (NCI).

What all share (assay): NCI-60 one-dose screen, 48 h (100 = growth as untreated, 0 = no growth, -100 = all killed)
Holding throughout (conditions): 10 µM unless noted

The test system of experiment [1] is NCI-H23 lung.
For experiment [2], the system named is NCI-H226 lung.
The test system of experiment [3] is NCI-H322M lung.
For experiment [4], the system named is HOP-62 NSCLC.
For experiment [5], the system named is NCI-H460 lung.
Experiment [6] has as its system HOP-92 NSCLC.
Experiment [7] concerns NCI-H522 lung.
Experiment [8] deals with A549/ATCC NSCLC.
Experiment [9] deals with 786-0 renal.
Experiment [10] concerns COLO 205 colon.

About 83,000 compounds went through this panel and 20% of them were active in at least one assay; those are over-represented in the sample as a whole.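 Interpretation: 100, growth as untreated; towards 0, rising growth inhibition; 0, no net growth; 0 to -100, cell death. Compounds scoring below 10 were considered active.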 Unmarked numbers belong to inactive results. Calls of active or inactive are those of the source.

`C[C@H](C(=O)N(CCc1ccc(Cl)c(Cl)c1)Cc1cncs1)[C@@H]1CC[C@H](C[C@H](C)n2cc(CN3CCC(c4ccc(Cl)cc4)CC3)nn2)O1`: the growth in experiment [1] is 98.2%; in [2], 85%; in experiment [3], 92.7%; in experiment [4], 101%; in [5] it was 103%; in [6], 106%. Also, the growth in experiment [7] was 86.7%; in experiment [8], 96.3%; in [9] it was 93.2%; in experiment [10] it was 97.6%.

As to `CC(C)CCN(CCC(C)C)CC(O)c1cc2c(c3ccccc13)CCCC2` (stereo not given), the growth in experiment [1] is 56.6%; in [2], 70.2%; in experiment [3], 81.4%; in experiment [4], 85.6%; in experiment [5] it was 75.3%; in [6], 40.2%. The growth in experiment [7] is 56.7%; in experiment [8] it was 73.3%; in [9], 88.8%; in [10], 60.5%.

Consider `CCCn1nc(C(=O)N(C)Cc2ccccc2)c2c1CCC(N1CCc3ccccc31)C2` (stereo not given), for which the growth was 97.9% in experiment [1]; 97.9% in [2]; 101% in [3]; 103% in experiment [4]; 112% in experiment [5]; 90.7% in experiment [6]. The growth was 86.5% in experiment [7], 93% in experiment [8], 95.2% in [9] and 117% in [10].

`CCCCNc1nnc2n(Cc3ccccc3)c(=O)c3c4c(sc3n12)CCCC4`: the growth in experiment [1] is 45.5%; in experiment [2], 50.8%; in [3], 69.2%; in experiment [4], 44.5%; in experiment [5] it was 22.7%; in experiment [6], 53.2%. The growth was 33.2% in experiment [7], 37.8% in [8], 47.6% in experiment [9] and 61.1% in experiment [10].

Regarding `CN(Cc1ccccc1)c1nc(Cl)c(C2CC(c3ccccc3)=NN2c2ccccc2)s1` (stereo not given), the growth was 88.3% in experiment [1]; 89% in experiment [2]; 97.6% in [3]; 84.5% in experiment [4]; 101% in [5]; 86% in [6]. The growth in experiment [7] was 77.8%; in [8] it was 85.7%; in experiment [9], 93.9%; in [10], 105%.

`CCOC(=O)c1c(C)nc2ccccc2c1/C=C/c1ccccc1`: the growth was 51% in experiment [1]; 74.3% in experiment [2]; 95.5% in [3]; 93.8% in [4]; 86.9% in experiment [5]; 79.7% in experiment [6]. Also, the growth is 54.7% in experiment [7], 57.1% in experiment [8], 88.6% in experiment [9] and 84.1% in [10].

For `Cc1[nH]c(C2CC(c3ccc(C(F)(F)F)c(F)c3)=NN2c2ccccc2)c(C)c1C(=O)NCC(F)(F)F` (stereo not given), the growth in experiment [1] was 89%; in experiment [2] it was 77.2%; in experiment [3] it was 88%; in [4] it was 91.4%; in [5] it was 94.2%; in [6] it was 113%. The growth in experiment [7] was 89.5%; in experiment [8], 84.8%; in experiment [9], 90.7%; in experiment [10], 93.7%.

As for `CNCc1cccc2c1OCCOCCOCCNS(=O)(=O)c1ccc(cc1)-c1cnc(N)c(n1)C(=O)N2`, the growth in experiment [1] was 36.7%; in experiment [2] it was 24.5%; in [3], 46.2%; in experiment [4], 26.4%; in [5] it was 9.41% (active); in experiment [6] it was 61.7%. The growth in experiment [7] was 9.67% (active); in [8], 46.3%; in experiment [9], 30.8%; in experiment [10], -18.7% (active).

`O=C(NC1CC(F)C1)c1cc2cccnc2n1-c1ccc(Cl)c(Cl)c1` (stereo not given): the growth in [1] is 100%; in experiment [2], 103%; in experiment [3], 97.3%; in [4], 98.9%; in experiment [5], 101%; in experiment [6], 83%. In addition, the growth in [7] was 88.5%; in [8] it was 96.5%; in experiment [9] it was 95.2%; in experiment [10] it was 109%.

In the case of `COC(=O)c1ccc(NC(=O)Nc2ccc(C(=O)OC)cc2)cc1`, the growth was 113% in experiment [1]; 99% in experiment [2]; 104% in experiment [3]; 106% in [4]; 110% in experiment [5]; 85.7% in [6]. Further, the growth in experiment [7] is 51.2%; in experiment [8], 94.7%; in experiment [9], 105%; in experiment [10], 104%.

Regarding `CCOC(=O)C1=C(C)C(Cl)=N/C1=C\c1[nH]c(Cl)c(C)c1C(=O)OCC`, the growth in experiment [1] is 98.2%; in [2], 65.1%; in experiment [3] it was 100%; in [4], 96.5%; in experiment [5], 108%; in [6] it was 87.8%. Also, the growth in [7] was 77.5%; in experiment [8] it was 78%; in experiment [9] it was 97.7%; in experiment [10], 107%.

For the compound `N#Cc1c(-c2ccccc2)nc(SCC(O)CN2CCOCC2)nc1N1CCOCC1` (stereo not given), the growth is 81.7% in experiment [1]; 80% in experiment [2]; 52.3% in experiment [3]; 48% in experiment [4]; 34% in experiment [5]; 30.7% in experiment [6]. Further, the growth in experiment [7] is 63.3%; in experiment [8], 80.3%; in experiment [9], 38.1%; in experiment [10], 81.1%.

Take `N=C(N)c1ccc(-c2ccc(-c3cc(Cl)cc(Cl)c3)s2)nc1`: the growth in [1] was 75.5%; in experiment [2], 93.7%; in experiment [3], 52.8%; in experiment [4], 86.5%; in experiment [5], -60.3% (active); in experiment [6], 87.8%. Moreover, the growth in experiment [7] is 34.1%; in [8], 0.133% (active); in experiment [9] it was 79.6%; in [10], -38.4% (active).

With `O=C(C1=Cc2cc3ccccc3n2Cc2cnnn21)c1ccc(O)cc1`, the growth in experiment [1] is 75.6%; in experiment [2], 85.1%; in [3], 89.4%; in experiment [4] it was 55.7%; in experiment [5], 27.8%; in experiment [6], 84.4%. Besides, the growth in experiment [7] is 36.7%; in [8] it was 50.7%; in [9], 81.8%; in [10], 75.5%.

For `CCOC(=O)CC1CSC(Nc2ccccc2)=N1` (stereo not given), the growth is 98% in [1]; 105% in experiment [2]; 96.5% in experiment [3]; 100% in experiment [4]; 109% in [5]; 120% in experiment [6]. For the same compound, the growth is 94.9% in experiment [7], 95.3% in experiment [8], 98.7% in experiment [9] and 125% in experiment [10].

In the case of `C=C(C)[C@@H]1CCC[C@]2(C(=O)N3CCN(C)CC3)CC[C@]3(C)[C@@H](CC[C@@H]4[C@@]5(C)CC/C(=N\NC(=O)c6ccncc6)C(C)(C)[C@@H]5CC[C@]43C)[C@@H]12`, the growth is 93.3% in experiment [1]; 101% in experiment [2]; 93.7% in experiment [3]; 96.9% in experiment [4]; 88% in experiment [5]; 107% in [6]. In addition, the growth in experiment [7] is 98.3%; in [8], 99.5%; in [9], 93.6%; in [10] it was 99.1%.

Take `COc1cccc(Nc2ncnc3cc(NC(=O)CCl)ccc23)c1`: the growth was -50.9% (active) in experiment [1]; -48.3% (active) in experiment [2]; 37.5% in experiment [3]; -89.8% (active) in experiment [4]; -72.7% (active) in experiment [5]; -74.8% (active) in [6]. In addition, the growth is -77.4% (active) in experiment [7], -27.7% (active) in [8], -89.7% (active) in [9] and -90% (active) in [10].

For `CCOC(=O)c1[nH]c2c(c1C)-c1[nH]c(=O)c(S(=O)(=O)c3ccccc3)cc1SC2`, the growth in experiment [1] is 35.4% [100 µM]; in experiment [2] it was 37.9% [100 µM]; in experiment [3] it was 42.4% [100 µM]; in [4], 34.3% [100 µM]; in [5], 38.2% [100 µM]; in experiment [6], -27.4% [100 µM] (active). In addition, the growth in experiment [7] was -0.182% [100 µM] (active); in experiment [8], 43.7% [100 µM]; in experiment [9], 21.1% [100 µM]; in experiment [10] it was -25.8% [100 µM] (active).

Consider `C#CCNC(=O)[C@]1(C)CCC[C@@]2(C)[C@H]1CC=C1C=C(C(C)C)CC[C@@H]12`, for which the growth was 100% in experiment [1]; 97.6% in experiment [2]; 100% in [3]; 98.7% in [4]; 106% in experiment [5]; 109% in experiment [6]. In addition, the growth in experiment [7] is 96.2%; in [8] it was 97.6%; in [9] it was 96.8%; in [10], 115%.

`Cc1cccc(-c2nc(Nc3ccc4ncsc4c3)c3ccccc3n2)n1`: the growth in [1] was 57.8%; in [2], 84.9%; in experiment [3] it was 93.5%; in experiment [4], 80.2%; in experiment [5] it was 36.1%; in experiment [6], 110%. The growth in experiment [7] is 56%; in experiment [8], 34.5%; in experiment [9] it was 87.7%; in experiment [10], 12.8%.

As for `CCN(CC)CCCN1C(=O)c2c(c(C)c3c(oc4ccc(OC)cc43)c2C)C1=O`, the growth in experiment [1] was 104%; in [2], 32.4%; in experiment [3] it was 102%; in [4], 93.9%; in experiment [5], 108%; in [6], 86.7%. Besides, the growth in experiment [7] is 93.9%; in [8] it was 101%; in experiment [9], 40.2%; in experiment [10] it was 92.2%.

Regarding `O=C1/C=C/[C@@H](O)[C@@H]2C[C@@H](O)C[C@H]2/C=C/CCC[C@H](CCO)O1`, the growth was 10.2% in experiment [1]; -38.9% (active) in experiment [2]; 29.3% in experiment [3]; 31% in [4]; 15.9% in [5]; -7.37% (active) in [6]. Further, the growth was -12.4% (active) in experiment [7], 17.7% in experiment [8], -51.7% (active) in [9] and -66.9% (active) in experiment [10].

Take `Oc1ccc(/C=C/c2ccc(O)cc2)cc1`: the growth in experiment [1] is 62.2%; in experiment [2], 90.8%; in [3], 58.5%; in [4], 71.4%; in experiment [5], 34.5%; in experiment [6] it was 73.2%. The growth in [7] was -0.122% (active); in experiment [8] it was 60.7%; in experiment [9], 24.3%; in experiment [10] it was 134%.

For the compound `Cn1cc(-c2ccc(-c3cn(C)c4ccc(Cl)cc34)[nH]2)c2cc(Cl)ccc21`, the growth was 10.9% in experiment [1]; 6.47% (active) in [2]; 41.4% in experiment [3]; 9.58% (active) in experiment [4]; -60.2% (active) in [5]; -36% (active) in experiment [6]. In addition, the growth in experiment [7] was -33.8% (active); in experiment [8] it was -48.3% (active); in experiment [9], 41%; in experiment [10], -91.5% (active).

Consider `C#CCn1cnc2cnc(Nc3cccc(NC(=O)C=C)c3)nc21`, for which the growth was 95.6% [6.25 µM] in experiment [1]; 78.8% [6.25 µM] in experiment [2]; 96.1% [6.25 µM] in experiment [3]; 78.6% [6.25 µM] in experiment [4]; 90.6% [6.25 µM] in [5]; 32.6% [6.25 µM] in [6]. The growth in experiment [7] was 71.4% [6.25 µM]; in [8], 85.3% [6.25 µM]; in experiment [9] it was 56.8% [6.25 µM]; in experiment [10], 82.2% [6.25 µM].

For `COC(=O)N1CC(Oc2ccccn2)C2CC1c1ccccc1O2` (stereo not given), the growth is 94% in [1]; 104% in experiment [2]; 119% in experiment [3]; 100% in experiment [4]; 100% in experiment [5]; 90.3% in experiment [6]. Also, the growth in experiment [7] was 97.6%; in [8], 98.6%; in experiment [9], 104%; in [10], 102%.
